Measurements as given in PubChem BioAssay (NCATS).
Inconclusive results are not listed. The source made the active and inactive calls. Unless noted, calls come from the whole dose curve; as a rule, active = well fitted curve in the direction sought with a large enough effect; inconclusive = small, poorly fitted or top-dose-only effect, or another doubt; inactive = no such curve, though single readings can be large; an effect the other way counts as inactive or inconclusive.

Columns and labels:
[1] = Validation screen for small molecules that induce DNA re-replication in SW480 colon adenocarcinoma cells (AID 504364); note: potency is the fitted concentration of half-maximal effect
In short: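 SW480 cells seeded at 250 per well were exposed to compound or DMSO for 48 hr at 37 C, 5% CO2, then stained with Hoechst for 40 min. DNA content per nucleus was imaged (405 nm ex, 500-530 nm em).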

[2] = target: Peptidyl-prolyl cis-trans isomerase NIMA-interacting 1 (Homo sapiens) (UniProt Q13526); assay: qHTS Validation Assay to Find Inhibitors of Pin1 (AID 504536; active = well fitted inhibition curve with a large enough effect in the polarisation, with a control signal flat, not every such curve was filed as active; the % refers to the polarisation)
Chain of Peptidyl-prolyl cis-trans isomerase NIMA-interacting 1 (Homo sapiens) (Q13526 whole entry, looked up): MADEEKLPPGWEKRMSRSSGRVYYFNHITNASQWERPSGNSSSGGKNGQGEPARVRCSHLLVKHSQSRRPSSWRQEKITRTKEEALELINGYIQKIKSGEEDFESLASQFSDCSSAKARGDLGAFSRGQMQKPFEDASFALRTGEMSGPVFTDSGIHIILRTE
In short: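 Fluorescence polarization competition: compounds (titration) displace HiFluor-488-labeled Pin1-1b peptide from Pin1 (0.3 uM final) in pH 7.5 HEPES buffer with DTT, 10 min at room temperature; %Activity normalized to no-enzyme wells, curves fitted.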

[3] = target: Phosphoglycerate kinase, glycosomal (Trypanosoma brucei brucei) (UniProt P07378); assay: qHTS Validation Assay to Find Inhibitors of Phosphoglycerate Kinase (AID 504547); note: potency is the fitted concentration of half-maximal effect
Chain of Phosphoglycerate kinase, glycosomal (Trypanosoma brucei brucei) (P07378 whole entry, looked up): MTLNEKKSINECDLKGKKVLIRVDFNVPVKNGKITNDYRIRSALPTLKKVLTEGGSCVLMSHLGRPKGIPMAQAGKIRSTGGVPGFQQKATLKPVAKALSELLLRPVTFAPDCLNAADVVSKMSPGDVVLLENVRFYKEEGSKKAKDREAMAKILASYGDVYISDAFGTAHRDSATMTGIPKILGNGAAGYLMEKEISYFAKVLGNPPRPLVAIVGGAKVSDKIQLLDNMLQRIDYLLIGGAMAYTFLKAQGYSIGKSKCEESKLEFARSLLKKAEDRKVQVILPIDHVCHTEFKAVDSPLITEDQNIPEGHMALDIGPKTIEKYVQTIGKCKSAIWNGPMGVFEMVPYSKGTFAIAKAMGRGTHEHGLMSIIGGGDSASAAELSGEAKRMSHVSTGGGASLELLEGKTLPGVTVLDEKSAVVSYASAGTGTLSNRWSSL
In short: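 Substrate/PGK mix plus compound; reaction started with GAPDH (100nM final) to form 1,3-BPG; 60 min RT; Kinase-Glo Plus 10 min; luminescence. TEA 100mM pH 7.6, MgCl2 5mM, Tween-20 0.01%.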

[4] = target: phosphoglycerate mutase (Leishmania major) (UniProt Q4Q090); assay: qHTS Validation Assay to Find Inhibitors of Phosphoglycerate Mutase (AID 504548); details: Potency: inhibition qHTS; note: potency is the fitted concentration of half-maximal effect
Chain of phosphoglycerate mutase (Leishmania major) (Q4Q090 1-553): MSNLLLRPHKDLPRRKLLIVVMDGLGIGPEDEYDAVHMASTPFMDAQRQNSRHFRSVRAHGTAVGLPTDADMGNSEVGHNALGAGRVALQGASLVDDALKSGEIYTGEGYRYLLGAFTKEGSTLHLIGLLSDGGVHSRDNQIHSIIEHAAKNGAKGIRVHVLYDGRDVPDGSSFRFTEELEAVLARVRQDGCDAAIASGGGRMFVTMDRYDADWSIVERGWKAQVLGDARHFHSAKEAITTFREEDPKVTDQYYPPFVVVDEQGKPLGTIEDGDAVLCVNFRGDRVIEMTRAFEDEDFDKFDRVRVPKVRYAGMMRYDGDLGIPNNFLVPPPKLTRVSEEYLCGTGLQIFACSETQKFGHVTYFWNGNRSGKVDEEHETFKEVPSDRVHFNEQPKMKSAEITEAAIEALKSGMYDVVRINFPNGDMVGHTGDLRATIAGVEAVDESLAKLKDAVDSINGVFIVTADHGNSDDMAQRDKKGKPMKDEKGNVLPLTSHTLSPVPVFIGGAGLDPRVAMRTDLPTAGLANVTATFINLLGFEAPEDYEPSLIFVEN
In short: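 Lm PGAM at 1.25 nM final with substrate in 100 mM TEA pH 7.6, 5 mM MgCl2, 0.01% Tween-20; 45 min at room temperature. Kinase-GloPlus added, 10 min, end-point luminescence read.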

[5] = target: Ubiquitin carboxyl-terminal hydrolase 1 (Homo sapiens) (UniProt O94782); assay: Inhibitors of USP1/UAF1: Pilot qHTS (AID 504865); note: nearly all actives have a fitted effect of over 35% in size; note: potency is the fitted concentration of half-maximal effect
Chain of Ubiquitin carboxyl-terminal hydrolase 1 (Homo sapiens) (O94782 whole entry, looked up): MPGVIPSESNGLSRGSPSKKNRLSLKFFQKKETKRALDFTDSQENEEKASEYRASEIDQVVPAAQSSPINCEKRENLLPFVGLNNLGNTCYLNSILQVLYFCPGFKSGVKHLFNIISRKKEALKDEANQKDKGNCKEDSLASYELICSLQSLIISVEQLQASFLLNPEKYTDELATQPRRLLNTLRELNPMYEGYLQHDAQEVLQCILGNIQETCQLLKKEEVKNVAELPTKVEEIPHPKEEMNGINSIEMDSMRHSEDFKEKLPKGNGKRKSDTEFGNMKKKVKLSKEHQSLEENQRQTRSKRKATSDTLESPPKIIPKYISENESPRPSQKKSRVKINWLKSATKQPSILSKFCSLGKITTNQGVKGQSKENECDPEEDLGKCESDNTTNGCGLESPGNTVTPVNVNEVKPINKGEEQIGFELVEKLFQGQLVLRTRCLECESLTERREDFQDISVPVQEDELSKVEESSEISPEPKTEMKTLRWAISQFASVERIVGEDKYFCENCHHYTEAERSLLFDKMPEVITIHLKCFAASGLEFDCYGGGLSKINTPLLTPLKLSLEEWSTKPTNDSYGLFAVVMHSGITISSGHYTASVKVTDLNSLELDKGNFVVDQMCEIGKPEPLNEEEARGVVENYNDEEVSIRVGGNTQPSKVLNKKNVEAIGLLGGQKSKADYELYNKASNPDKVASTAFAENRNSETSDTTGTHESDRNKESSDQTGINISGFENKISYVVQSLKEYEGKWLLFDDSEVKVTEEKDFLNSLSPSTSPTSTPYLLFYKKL
In short: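 Kinetic fluorescence assay: 1nM USP1/UAF1, 15 min compound preincubation, then 150nM Ub-Rho; 480/540 nm.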

[6] = target: DNA dC->dU-editing enzyme APOBEC-3G (Homo sapiens) (UniProt Q9HC16); assay: qHTS for inhibitors of Vif-A3G interactions: Validation (AID 588379); note: potency is the fitted concentration of half-maximal effect
Chain of DNA dC->dU-editing enzyme APOBEC-3G (Homo sapiens) (Q9HC16 whole entry, looked up): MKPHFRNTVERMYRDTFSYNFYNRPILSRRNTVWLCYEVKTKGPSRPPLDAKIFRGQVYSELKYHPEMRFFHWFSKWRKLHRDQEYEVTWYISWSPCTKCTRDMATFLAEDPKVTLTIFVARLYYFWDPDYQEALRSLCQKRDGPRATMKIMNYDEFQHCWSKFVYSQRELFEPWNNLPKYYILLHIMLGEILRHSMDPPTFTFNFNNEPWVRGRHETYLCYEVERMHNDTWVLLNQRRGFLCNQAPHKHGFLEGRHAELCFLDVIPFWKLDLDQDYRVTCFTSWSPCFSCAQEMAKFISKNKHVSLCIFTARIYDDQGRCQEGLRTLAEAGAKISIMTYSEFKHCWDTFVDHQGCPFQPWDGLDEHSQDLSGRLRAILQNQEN
In short: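 HeLa cells stably expressing Vif and A3G-eYFP, 700 cells/well, incubated overnight at 37 deg C, then exposed to compound overnight at 37 deg C. Inhibition of Vif-mediated degradation read as increased yellow fluorescence (Ex 488/Em 500-530) by laser-scanning cytometry.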

[7] = qHTS for Inhibitors of ATXN expression: Validation of Cytotoxic Assay (AID 588349); note: potency is the fitted concentration of half-maximal effect
In short: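 HEK293 cells were dosed with titrated compounds for 72 hr at 37 degrees C. Viability was read by CellTiter Glo luminescence, with intracellular ATP as the marker of cell survival.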

[8] = qHTS for Inhibitors of ATXN expression: Validation (AID 588378); note: series mostly up to about 57 µM; nearly all actives have a fitted effect of over 75% in size
In short: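 Validation of ATXN2 expression inhibitors uses a cell-based luciferase fusion reporter in HEK293 cells, with 24 h compound exposure and paired viability (fluorescence) and reporter (luminescence) end-point reads.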

Measured: Potency

CNCC[C@H](Oc1ccc(C(F)(F)F)cc1)c1ccccc1
not listed: [7] | [8]
inactive: all other assays above

NC(CCCP(=O)(O)O)C(=O)O (stereo unspecified)
inactive: [1] | [2] | [3] | [4] | [7]

O=c1[nH]c2cc([N+](=O)[O-])c([N+](=O)[O-])cc2[nH]c1=O
inactive: all assays above

Brc1c(Br)c(Br)c2n[nH]nc2c1Br
inactive: [1] | [2] | [3] | [4] | [7]

Cc1cc(NC(=O)Nc2ccc3c(ccn3C)c2)sn1
not listed: [7]
inactive: all other assays above

O=C1O/C(=C/Br)CCC1c1cccc2ccccc12 (stereo unspecified)
active: [7] 31.6 µM
inactive: [1] | [2] | [3] | [4]

Cc1ccc(C(=O)O[C@H](C(=O)O)[C@@H](OC(=O)c2ccc(C)cc2)C(=O)O)cc1 (tested in a mixture with another compound)
not listed: [6]
inactive: all other assays above

Cc1ccc(O)c(N=Nc2ccccc2)n1
inactive: [1] | [2]
active: [3] 10.7 µM | [4] 10.7 µM | [6] 10.6 µM

C#CCN1C(C)=C(C(=O)OC)C(c2cccc([N+](=O)[O-])c2)C(C(=O)OCC)=C1C (stereo unspecified)
inactive: [1] | [2] | [3] | [4] | [7]

COC(=O)c1c(C)[nH]c(C)c1C(=O)c1ccccc1Cc1ccccc1
not listed: [5]
inactive: all other assays above

CN=c1nc(-c2ccccc2)n(-c2ccccc2)s1
inactive: [1] | [2] | [3] | [5]

CC(C)NC[C@H](O)COc1cccc2[nH]ccc12
inactive: all assays above

O=C(O)c1cc(=O)c2ccccc2[nH]1
inactive: all assays above

CCCCCCCCCCCCCCCCCC(=O)OC(CC(=O)O)C[N+](C)(C)C (stereo unspecified)
active: [1] 11.6 µM
inactive: [2] | [3] | [4] | [8]

CCN1/C(=C/C(C)=O)Sc2ccc(OC)cc21
inactive: [1] | [2] | [3] | [5] | [7]

O=[N+]([O-])c1ccc2c(c1)S(=O)(=O)C=C2
inactive: [2] | [3] | [4]

O=Nc1ccc2oc(=O)ccc2c1
inactive: [2] | [3] | [4]

CC1CN(S(=O)(=O)c2cccc3cnccc23)CCN1 (stereo unspecified)
not listed: [4] | [6]
inactive: all other assays above

CN(C)c1nc2c(Br)c(Br)c(Br)c(Br)c2[nH]1
not listed: [4] | [6]
inactive: all other assays above

C=C[C@H]1CN2CC[C@@H]1C[C@@H]2[C@@H](O)c1ccnc2ccc(OC)cc12
inactive: [2] | [3] | [4]

OCC1O[C@H](O)C(Cl)C(O)C1O (stereo partly specified)
not listed: [4] | [6]
inactive: all other assays above

O=C(/C=C/c1ccc(O)c(O)c1)OCCc1ccccc1
inactive: [2] | [3] | [4]

O=C(O)[C@@H]1C[C@@H](C(=O)O)N1
not listed: [2]
inactive: all other assays above

O=c1[nH]c2cc(Cl)c(Cl)cc2[nH]c1=O
not listed: [4] | [6]
inactive: all other assays above

O=C1NC(O)=NC1(c1ccccc1)c1ccccc1
inactive: [1] | [3] | [4] | [5]

CCCCCCCCCCCCCCCCCCNC(=O)OCC(COP(=O)([O-])OCC[n+]1ccsc1)OC (stereo unspecified)
inactive: [2] | [3] | [4]

COc1cc2c(CCNC(C)=O)c[nH]c2cc1Cl
not listed: [4]
inactive: all other assays above

O=C(c1cc(O)c(O)c([N+](=O)[O-])c1)c1ccccc1F
inactive: [1] | [4] | [5] | [7] | [8]

Cn1cc(C2=C(c3ccc(Cl)cc3Cl)C(=O)NC2=O)c2ccccc21
inactive: [1] | [3] | [7] | [8]
active: [5] 23.8 µM | [6] 2.99 µM

CC(C)ON([C@@H](C(=O)NO)C(C)C)S(=O)(=O)c1ccc(-c2ccccc2)cc1
inactive: [2] | [3] | [4]
